Results filed as inconclusive are left out. Active and inactive are the calls of the source. The calls were made as follows: active = hit-call score of the fitted dose curve at least 0.9, where 1 is the maximum; inconclusive = response in the unintended direction; inactive = score below 0.9.

Chain of Estrogen receptor (Homo sapiens) (P03372 whole entry, looked up, the tested form may be a part): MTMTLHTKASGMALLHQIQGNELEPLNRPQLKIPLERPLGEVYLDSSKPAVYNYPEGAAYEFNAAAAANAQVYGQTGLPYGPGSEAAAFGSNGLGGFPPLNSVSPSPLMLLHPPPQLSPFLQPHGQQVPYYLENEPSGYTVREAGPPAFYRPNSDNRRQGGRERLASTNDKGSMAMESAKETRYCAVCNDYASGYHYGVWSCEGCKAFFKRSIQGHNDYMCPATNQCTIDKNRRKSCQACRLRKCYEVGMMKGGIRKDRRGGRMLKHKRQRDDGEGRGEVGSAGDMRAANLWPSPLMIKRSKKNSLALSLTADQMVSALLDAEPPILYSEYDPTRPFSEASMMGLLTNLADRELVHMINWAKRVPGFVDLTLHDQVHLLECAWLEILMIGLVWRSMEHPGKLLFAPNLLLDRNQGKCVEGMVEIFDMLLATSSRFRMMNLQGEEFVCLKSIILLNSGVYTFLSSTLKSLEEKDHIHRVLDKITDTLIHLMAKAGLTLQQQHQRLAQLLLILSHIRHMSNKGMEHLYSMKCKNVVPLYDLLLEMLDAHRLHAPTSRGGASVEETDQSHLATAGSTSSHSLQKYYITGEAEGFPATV

This experiment addresses Estrogen receptor (Homo sapiens) (UniProt P03372). In words: OT_ER_ERaERa_0480: Odyssey Thera (OT) 8-hour HEK293T Protein-Complementation Assay for Estrogen Receptor-alpha/-alpha Homodimer (AID 2283351).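 Also: rise in fluorescence from reassembled reporter fragments on ERα LBD homodimer in nucleus or whole cell.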 As for the experimental part: OT_ER_ERaERa_0480 is a cell-based assay that uses HEK293T, a human kidney cell line, with measurements taken at 8 hours after chemical dosing in a 384-well plate.OT_ER_ERaERa_0480 is one of one assay component(s) measured or calculated from the OT_ER_ERaERa_0480 assay. It is designed to make measurements of protein fragment complementation, a form of binding reporter, as detected with fluorescence intensity signals by Protein-fragment Complementation technology.Data from the assay component OT_ER_ERaERa_0480 was analyzed into 1 assay endpoint. This assay endpoint, OT_ER_ERaERa_0480, was analyzed in the positive analysis fitting direction relative to DMSO as the negative control and baseline of activity. Using a type of binding reporter, measures of receptor for gain-of-signal activity can be used to understand the binding at the pathway-level as they relate to the gene ESR1. Furthermore, this assay endpoint can be referred to as a primary readout, because the performed assay has only produced 1 assay endpoint. To generalize the intended target to other relatable targets, this assay endpoint is annotated to the nuclear receptor intended target family, where the subfamily is steroidal.
Protein-fragment complementation assay, or PCA, is a method for the identification and quantification of protein-protein interactions. In the PCA, the proteins of interest ("bait" and "prey") are each covalently linked to fragments of a third protein (e.g. DHFR, which acts as a "reporter"). Interaction between the bait and the prey proteins brings the fragments of the reporter protein in close proximity to allow them to form a functional reporter protein whose activity can be measured. The OT ER alpha / ER alpha assay is a homodimer PCA of the ligand binding domain (amino acids 310-547) of human ER alpha stably expressed in HEK293T cells. […] Fluorescent signal in the basal state of the assay is very low and is primarily punctuate and cytoplasmic. Modulation of this assay is quantified as an increase in mean fluorescence intensity in the nucleus (for agonists) or in the nucleus and cytoplasm (antagonists) relative to vehicle controls, and can be quantified on a high content imaging device or a laser scanning cytometer. The latter instrument is favored for this assay because of the rapid mode of data acquisition, the ability to acquire data from the entire cell population in a well (as opposed to a fraction of the well on the high content devices) and the larger dynamic range typically achieved with this instrument. To assess sensitivity of the ER alpha/ER alpha LBD assay to ligand, cells were treated with the ER agonist 17 beta-estradiol (E2) in 10-point concentration- response format for 8 hours and monitored response on a laser scanning plate cytometer (Acumen eX3; TTP Lab Tech).
`[O-][Cl+2]([O-])O`: the compound was classed as inactive.
As to `Cc1ccc2ccccc2c1C`, the call was inactive.
Same read-out and setting: the entry for `COc1ccc(C=O)cc1` is “inactive”.
Turning to `CCC1(c2ccc(N)cc2)CCC(=O)NC1=O` (stereo not given), the compound was classed as inactive.
Same read-out and setting: the entry for `COc1ccc(C=O)cc1OC` is “inactive”; for `CNC` it is “inactive”.
Take `CCC[CH2][Sn]([CH2]CCC)([CH2]CCC)[O]C(=O)c1ccccc1`: the outcome was inactive.
As for `CCCCCCCCSC(=O)Oc1cc(Cl)nnc1-c1ccccc1`, the compound was classed as inactive.
`C=C(C)C#N`: the result was inactive.
Turning to `CC(C)(c1ccc(OCC2CO2)cc1)c1ccc(OCC2CO2)cc1` (stereo not given), the result was inactive.
As to `O=S(=O)(c1ccc(Cl)cc1)c1ccc(Cl)cc1`, the outcome was inactive.
`CC(=O)[O][Hg][c]1ccccc1`: the outcome was inactive.
Regarding `O=C/C=C/c1ccccc1`, the compound was called inactive.
As for `C=CC#N`, the result was inactive.
Broadly, the AC50 is the concentration giving half of the maximal activity seen. `CCOP(=S)(OCC)SCSP(=S)(OCC)OCC`: the AC50 is 6.96 µM (active).
`CC(=O)c1cc(C(C)(C)C)cc2c1CCC2(C)C`: the result was inactive.
Same read-out and setting: the entry for `ClC1(Cl)C2(Cl)C3(Cl)C4(Cl)C(Cl)(Cl)C5(Cl)C3(Cl)C1(Cl)C5(Cl)C24Cl` (stereo not given) is “inactive”.
As to `Cl/C=C/Cl`, the result was inactive.
In the case of `CC(C)(C)c1cc(O)ccc1O`, the compound was classed as inactive.
Same read-out and setting: under `CC(C)(OO)c1ccccc1` stands “inactive”; under `Cl/C=C\C[N+]12CN3CN(CN(C3)C1)C2`, “inactive”; under `CCC(=O)C(CC(C)N(C)C)(c1ccccc1)c1ccccc1` (stereo not given), “inactive”.
`C1CCC(NC2CCCCC2)CC1`: the result was inactive.
As for `CC(C#N)CCC#N` (stereo not given), the result was inactive.
Turning to `Cn1sc(Cl)cc1=O`, the result was inactive.
`C=C(C)C(=O)[O][Sn]([CH2]CCC)([CH2]CCC)[CH2]CCC`: the call was inactive.
On to `CCC[CH2][Sn]([Cl])([Cl])[Cl]`, for which the compound was classed as inactive.
As for `CC(C)c1cccc(C(C)C)c1O`, the call was inactive.
For the compound `ClC(Cl)=C(Cl)C(Cl)=C(Cl)Cl`, the call was inactive.
Turning to `c1cc[c]([Hg][c]2ccccc2)cc1`, the call was inactive.
As for `CC1(C)Cc2cccc(O)c2O1`, the outcome was inactive.
For the compound `C[C@H]1CCCC(=O)CCC/C=C/c2cc(O)cc(O)c2C(=O)O1`, the AC50 was 0.291 µM (active).
Regarding `CC(C)(c1ccccc1)c1ccc(O)c(C(C)(C)c2ccccc2)c1`, the call was inactive.
As for `N#CN=C(N)N`, the outcome was inactive.
With `CC(=O)C=C(C)C`, the outcome was inactive.
With `COP(=S)(OC)Oc1ccc(Sc2ccc(OP(=S)(OC)OC)cc2)cc1`, the outcome was inactive.
In the case of `COP(=O)(OC)OC`, the call was inactive.
Same read-out and setting: under `CCCCOCCOC(C)=O` stands “inactive”; under `OCc1ccco1`, “inactive”; under `BrCCBr`, “inactive”.

The values are drawn from PubChem BioAssay (EPA / NIEHS).
